Screening results as filed in PubChem BioAssay.
PTPN22 inh 2 = inhibitors of human LYP (PTPN22) phosphatase | Q9Y2R2 | recombinant LYP catalytic domain, DiFMUP fluorescence | inhibition, % at 2 µM | 0.21% of 96,000 active | AID 640;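 active = inhibition at 2 µM at or above a set limit, the screen mean plus 3 SD, cut at about 24% in these data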;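 note: 0% = DMSO with enzyme and 100% = enzyme fully blocked by orthovanadate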
PTPN22 act = activators of human LYP (PTPN22) phosphatase | Q9Y2R2 | recombinant LYP, DiFMUP fluorescence; 0 = plate median, 100 = signal doubled | activation, % at 2 µM | 0.11% of 96,000 active | AID 697;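 active = activation at 2 µM above a set limit, the mean plus 5 SD, cut at about 37% in these data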
S1P2 antag = antagonists of human S1P2 receptor. O95136. cell-based S1P2 antagonist assay, inhibition at 5 uM. inhibition, % at 5 µM. 0.21% of 97,000 active; in the data active = inhibition above about 45%;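 note: CRE beta-lactamase reporter cells expressing human S1P2 stimulated with S1P; 0% = agonist at EC80 alone and 100% = agonist plus reference antagonist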
S1P2 agonist = agonists of human S1P2 receptor. S1P2-expressing cell line, agonist reporter read-out. activation, % at 4.5 µM. 0.46% of 97,000 active. AID 729; in the data active = activation above about 16%;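 note: 0% = vehicle low control and 100% = maximal reference agonist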
GALR2 antag = GALR2 (human) receptor antagonism; GALR2-expressing cells, antagonist mode; inhibition, % at 4 µM; 0.39% of 140,000 active; in the data active = inhibition above about 27%;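 note: cells stimulated with galanin 1-16 at roughly its EC80; 0% = agonist challenge control and 100% = basal control without agonist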
Target sequence (O43603 whole entry, looked up): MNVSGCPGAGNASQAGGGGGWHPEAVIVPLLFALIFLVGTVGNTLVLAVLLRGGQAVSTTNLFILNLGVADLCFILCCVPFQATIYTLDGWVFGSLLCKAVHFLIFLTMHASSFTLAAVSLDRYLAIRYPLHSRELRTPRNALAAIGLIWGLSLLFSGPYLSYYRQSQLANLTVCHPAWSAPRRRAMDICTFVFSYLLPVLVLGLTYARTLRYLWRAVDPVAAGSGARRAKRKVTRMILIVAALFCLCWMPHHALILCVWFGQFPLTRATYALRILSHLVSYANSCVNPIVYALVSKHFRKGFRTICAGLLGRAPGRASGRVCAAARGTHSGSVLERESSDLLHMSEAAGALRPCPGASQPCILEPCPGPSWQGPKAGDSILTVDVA
GALR2 ag = agonists of human galanin receptor 2 (GALR2) | GALR2-expressing cells, agonist activation read-out | activation, % (test concentration not listed) | 0.48% of 140,000 active | AID 803; in the data active = activation above about 5%, passing the limit was not always enough;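 note: 0% = vehicle buffer wells and 100% = reference agonist at full effect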
GALR2 ag confirm = confirmation of human galanin receptor 2 (GALR2) agonists; GALR2-expressing cells, agonist activation; AID 864; 10% of 460 active; activation, % at 5.6 µM; shares compounds with GALR2 ag; in the data active = activation above about 8.4%;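 note: 0% = buffer-only vehicle wells and 100% = full reference agonist response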
BLA activ ctr = activates beta-lactamase reporter in GALR2 agonist counterscreen. shares compounds with GALR2 ag. CHO NFAT-bla reporter, beta-lactamase FRET activation. activation, % at 5.6 µM. 10% of 460 active;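 active = activation above the screen-wide mean activation plus 3 SD, cut at about 8% in these data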;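 note: 0% = DMSO with PBS wells and 100% = thapsigargin positive control wells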
Numbers without * were called inactive; · = no result given. In the library only some 1.3% were active in any assay of this set; here they are far more common.

SMILES	PTPN22 inh 2	PTPN22 act	S1P2 antag	S1P2 agonist	GALR2 antag	GALR2 ag	GALR2 ag confirm	BLA activ ctr
COc1ccc(CCn2c(N)c(C(=O)NCc3ccco3)c3nc4ccccc4nc32)cc1OC	14	-14	-16	16	4	12*	4	9.9*
COc1cc(-c2nn3c(COc4ccccc4)nnc3s2)cc(OC)c1OC	·	·	·	·	11	-1	·	·
CCOC(=O)CCC(=O)Nc1cccc([N+](=O)[O-])c1	·	·	·	·	1	-1	·	·
CC(=O)c1c(C)[nH]c(C(=O)OCc2ccccc2)c1C	·	·	·	·	4	-1	·	·
Cc1c(C)n(CC(O)CN2C(=O)c3ccccc3S2(=O)=O)c2ccccc12 (stereo not given)	2	0	-2	-5	-11	-1	·	·
CCOC(=O)c1cc2cc3ccccc3cc2[nH]1	2	0	15	15	4	22*	4	11*
COC(=O)C1=CN(C2CC2)C=C(C(=O)OC)C1c1ccccc1OC	-4	1	-28	13	-3	11	1	3
Cc1c(-c2ccccc2)oc2c(C(=O)OCC(=O)Nc3ccc(F)cc3)cccc2c1=O	·	·	·	·	-10	0	·	·
Cc1cc(OC(F)F)ccc1NC(=O)Nc1ccc([N+](=O)[O-])cc1	·	·	·	·	1	0	·	·
CCOc1cc(/C=N/NC(=O)CNc2ccc(C)cc2)ccc1OC(=O)c1ccccc1	9	-9	15	1	-9	0	·	·
COc1ccccc1[C@@H]1C(c2cccc(Cl)c2)=NN(c2ccc(Br)cc2)[C@H]1C(=O)N1CCOC1=O	·	·	·	·	-4	18*	23*	46*
CCC(CC)C(=O)Nc1ccc(Cl)c(Cl)c1	7	-4	-15	-2	-2	-1	·	·
CCOc1cccc(SCc2noc(C(=O)NCCOC)c2C(=O)O)c1	0	3	8	-9	-3	59*	0	1
Cc1ccc(CN2C(=O)N/C(=C\c3ccc(N4CCOCC4)cc3)C2=O)cc1	·	·	·	·	12	8.7*	4	8
CC1CC(C)CN(CCCNC(=O)c2csc3c2CCCC3)C1 (stereo not given)	-4	5	-7	-8	-7	108*	0	-1
N/C(=N\O)c1ccc(NC(=O)c2cccs2)cc1	·	·	·	·	3	25*	-1	-2
CCC(C)N=CC1=C(O)C(C(=O)OC)C(C)(C)CC1=O (stereo not given)	-6	5	-5	-7	-3	49*	0	-1
CN(C)S(=O)(=O)c1ccc(N2CCCC2)c(C(=O)Nc2nc(-c3cc(F)ccc3F)cs2)c1	·	·	·	·	4	0	·	·
CCSc1nnc(C)c(=O)n1COC(=O)c1ccc(S(=O)(=O)N2CCCC2)cc1	·	·	·	·	-8	-1	·	·
CCc1cc2c(CN3CCN(C)CC3)cc(=O)oc2cc1O	4	-4	19	2	4	2	·	·
COCCN1C=C(C(=O)OC)C(c2cc(Br)c(OC)c(OC)c2)C(C(=O)OC)=C1	5	-6	-23	10	6	10	1	4
Brc1ccc(-c2nc(N/N=C/c3cccnc3)c3ccccc3n2)cc1	5	-4	7	-7	4	76*	0	-1
CC(=O)c1nn(-c2ccccc2)cc1C(=O)c1ccc(Br)cc1	·	·	·	·	-4	9.4*	6	1
COc1cccc(CNC(=O)C2=C(C)C(=O)OC23CCC(C)CC3)c1 (stereo not given)	2	3	-13	-3	4	-2	·	·
Cc1nn(C)cc1/C=N/NC(=O)Cn1nccc1C	·	·	·	·	-12	-1	·	·
SMILES	PTPN22 inh 2	PTPN22 act	S1P2 antag	S1P2 agonist	GALR2 antag	GALR2 ag	GALR2 ag confirm	BLA activ ctr
Cc1ccc(CNC(=O)CCNC(=O)c2ccc(Br)o2)cc1	4	-3	-4	-2	-14	28*	-1	-2
Nc1c(C(=O)c2ccccc2)sc2snc(SCC(=O)c3ccccc3)c12	8	-4	15	-8	0	79*	-2	-3
COc1cccc2cc(-c3nnc(SCC(=O)NCCc4ccccc4)n3C)oc12	-1	4	-6	-7	6	9	0	0
CN1C(=O)CSc2ccc(NC(=O)N3CCN(c4ccccn4)CC3)cc21	·	·	·	·	2	0	·	·
Cc1cc(C)c2nc(NNC(=O)c3ccc(S(=O)(=O)N4CC(C)CC(C)C4)cc3)sc2c1 (stereo not given)	·	·	·	·	11	44*	14*	2
Cc1cc(C)c2nc(NNC(=O)c3ccc(S(=O)(=O)N4CCCC(C)C4)cc3)sc2c1 (stereo not given)	·	·	·	·	16	18*	8.2*	-2
N#CC1=C(N)Oc2n[nH]c(-c3ccccc3)c2C12C(=O)Nc1ccccc12 (stereo not given)	·	·	·	·	14	11*	-1	-3
Cc1ccc(NC(=O)CCc2ccc(S(=O)(=O)NC3CCCCC3)cc2)cc1	-8	12	-5	-6	14	-2	·	·
CC(C)(C)c1cc(C(=O)NCc2ccccc2)ccn1	0	-2	11	-5	13	-1	·	·
O=C(/C=C/c1ncc(C(F)(F)F)cc1Cl)OCc1ccccc1	7	-2	-20	-5	1	-3	·	·
COC(=O)C1CCN(C(=O)COC(=O)Cn2cnnn2)CC1	4	-5	6	-3	-7	160*	-1	0
C=CCn1c(SCC(=O)Nc2ccccc2)nc2scc(-c3cccs3)c2c1=O	-1	-1	-2	-1	-5	-2	·	·
COc1ccc(NC(=O)COC(=O)C2CCC(C(C)(C)C)CC2)c([N+](=O)[O-])c1 (stereo not given)	·	·	·	·	-5	-1	·	·
O=C(NCCCn1ccnc1)C(Cc1ccc([N+](=O)[O-])cc1)N1C(=O)c2ccccc2C1=O (stereo not given)	0	0	-3	-9	0	-2	·	·
CC1CCN(C(=O)CCc2ccc(Oc3cc([N+](=O)[O-])cc([N+](=O)[O-])c3)cc2)CC1	·	·	·	·	-9	-1	·	·
COC(=O)c1sccc1OC(C)C(C)=O (stereo not given)	3	1	13	-10	0	0	·	·
S=C(NCc1ccccc1)NCc1ccc(CNC(=S)NCc2ccccc2)cc1	·	·	·	·	19	-2	·	·
CCOC(=O)c1ccc(NC(=O)CCc2ccc(CC)o2)cc1	-9	8	1	-2	-6	8	-1	0
C=C(C)CN1CCN(c2c(CCC#N)c(C)c(C#N)c3nc4ccccc4n23)CC1	·	·	·	·	2	12*	3	1
CN(CC(O)CON=C1c2ccccc2-c2ccccc21)S(=O)(=O)c1ccc(Br)cc1 (stereo not given)	·	·	·	·	-12	11*	0	1
CN1CCN(CC(=O)Nc2nnc(-c3cccs3)s2)CC1	·	·	·	·	-15	1	·	·
